Reference: PubChem BioAssay (NCI)
“And” between values parts separate entries of the source, which are not always exact repeats. Identical values can stand only once. Compounds without any hit were thinned out: in the full panel of roughly 83,000, 20% have a hit.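 Activity criterion: percent growth below 10, measured after cells in 96-well plates were exposed to a single compound concentration for 48 hours.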 The source made the active and inactive calls.

Assays:
Test in all cases: NCI-60 one-dose screen, 48 h (100 = growth as untreated, 0 = no growth, -100 = all killed)
Settings in all cases: 10 µM unless noted
[1] = test system: HCT-15 colon
[2] = test system: SNB-75 CNS
[3] = test system: SNB-19 CNS
[4] = test system: U251 CNS
[5] = test system: PC-3 prostate
[6] = test system: SK-MEL-5 melanoma
[7] = test system: UACC-62 melanoma
[8] = test system: LOX IMVI melanoma
[9] = test system: SK-MEL-28 melanoma
[10] = test system: SK-MEL-2 melanoma
[11] = test system: EKVX NSCLC
[12] = test system: SN12C renal
[13] = test system: UO-31 renal
[14] = test system: TK-10 renal
[15] = test system: ACHN renal
[16] = test system: CAKI-1 renal
[17] = test system: A498 renal
[18] = test system: CCRF-CEM leukemia
[19] = test system: MOLT-4 leukemia
[20] = test system: HT29 colon

SMILES | growth [1] | growth [2] | growth [3] | growth [4] | growth [5] | growth [6] | growth [7] | growth [8] | growth [9] | growth [10] | growth [11] | growth [12] | growth [13] | growth [14] | growth [15] | growth [16] | growth [17] | growth [18] | growth [19] | growth [20]
CC(C)(O)Cn1cc(-c2ccc3nc(OC4CC4)ccc3c2)c2c(N)ncnc21 | 95.3% (inactive) and 73.8% (inactive) | 40.2% (inactive) and 37.9% (inactive) | 74.8% (inactive) and 64.3% (inactive) | 82.1% (inactive) and 50.5% (inactive) | 56.8% (inactive) and 48.2% (inactive) | 84.3% (inactive) and 37.8% (inactive) | 48.4% (inactive) | 72.8% (inactive) and 30.4% (inactive) | 101% (inactive) and 71.5% (inactive) | 87.8% (inactive) | 85.8% (inactive) and 49.3% (inactive) | 87.9% (inactive) and 38.6% (inactive) | 63.7% (inactive) and 19.2% (inactive) | 74.2% (inactive) and 55.3% (inactive) | 86.2% (inactive) and 43.1% (inactive) | 80.9% (inactive) and 70.1% (inactive) | 64.9% (inactive) and 21% (inactive) | 67.2% (inactive) and 38% (inactive) | 56.6% (inactive) and 17.4% (inactive) | –
CCN(CC)CCCC(CNc1ccnc2cc(Cl)ccc12)c1ccc(Cl)cc1 (centres undefined) | -29.5% (active) and 5.81% (active) | -76.2% (active) and -39.9% (active) | – | -71.9% (active) and -57.4% (active) | 34.2% (inactive) and 19.3% (inactive) | -92.8% (active) and -96.9% (active) | -77.6% (active) and 97.7% (inactive) | -85.5% (active) and -13% (active) | – | -56.2% (active) and -67.7% (active) | -3.66% (active) and 12.1% (inactive) | -3.18% (active) and 84.7% (inactive) | – | -76.7% (active) and 14.7% (inactive) | -80.7% (active) and 2.15% (active) | -64.4% (active) and -63.6% (active) | 42.3% (inactive) and -81.8% (active) | -17.5% (active) and -46.6% (active) | -18% (active) and -51.4% (active) | 3.38% (active) and -5.84% (active)
O=C(Nc1cccc(Cl)c1)c1cc2ccccc2cc1O | 16.3% (inactive) and 9.55% (active) | 45.7% (inactive) and 33.6% (inactive) | – | 13% (inactive) and 6.25% (active) | 1.88% (active) and -4.44% (active) | -14.7% (active) and -23.9% (active) | 13.8% (inactive) and 18.4% (inactive) | 25.3% (inactive) and 11% (inactive) | 35.7% (inactive) and 42% (inactive) | 27.3% (inactive) and 7.7% (active) | 10.5% (inactive) and 15.9% (inactive) | 4.02% (active) and 7.65% (active) | – | 54.7% (inactive) and 26.8% (inactive) | 12.8% (inactive) and 12.2% (inactive) | 3.2% (active) and -1.64% (active) | -33.6% (active) | 38.2% (inactive) and 53.2% (inactive) | 26.3% (inactive) and 11.1% (inactive) | 104% (inactive) and 60.1% (inactive)
O=C(O)CCCCc1ccc([N+](=O)[O-])cc1 | 101% (inactive) | 98.7% (inactive) and 89.7% (inactive) | 101% (inactive) and 105% (inactive) | 97.4% (inactive) and 108% (inactive) | 88.5% (inactive) and 86.5% (inactive) | 107% (inactive) and 105% (inactive) | 104% (inactive) and 90.4% (inactive) | 92.7% (inactive) and 107% (inactive) | 113% (inactive) and 107% (inactive) | 98.9% (inactive) and 113% (inactive) | 107% (inactive) and 126% (inactive) | 98.9% (inactive) and 96.5% (inactive) | 82.4% (inactive) and 73.3% (inactive) | 106% (inactive) and 99.4% (inactive) | – | 107% (inactive) and 102% (inactive) | – | 97.1% (inactive) and 91.2% (inactive) | 99.4% (inactive) and 88.5% (inactive) | –
CCCCCN(CCCCC)CC(O)c1cc2c(c3ccccc13)CCCC2 (centres undefined) | 52.2% (inactive) and 52.1% (inactive) | 86.9% (inactive) and 70.7% (inactive) | 88.3% (inactive) and 83.6% (inactive) | 63% (inactive) and 62% (inactive) | 35.7% (inactive) and 57.9% (inactive) | 61.1% (inactive) and 36.3% (inactive) | 25.4% (inactive) and 58.2% (inactive) | 43.1% (inactive) and 40.8% (inactive) | 89.1% (inactive) and 57.1% (inactive) | 79.1% (inactive) and 97.2% (inactive) | 77.9% (inactive) and 46% (inactive) | 72.1% (inactive) and 75.1% (inactive) | 39.7% (inactive) and 44.7% (inactive) | 87.5% (inactive) and 73.4% (inactive) | 55.8% (inactive) and 49% (inactive) | 34.5% (inactive) and -32% (active) | – | 52.9% (inactive) and 57.2% (inactive) | 41.7% (inactive) and 61.7% (inactive) | –
CCOc1ccc2c(S(=O)(=O)O)cccc2c1[N+](=O)[O-] | 103% (inactive) and 108% (inactive) | 85.7% (inactive) and 93.8% (inactive) | 108% (inactive) and 112% (inactive) | 101% (inactive) and 99.9% (inactive) | 93.4% (inactive) and 87.4% (inactive) | 108% (inactive) | 101% (inactive) and 110% (inactive) | 105% (inactive) and 102% (inactive) | 113% (inactive) and 118% (inactive) | 117% (inactive) and 109% (inactive) | 99.2% (inactive) and 88.5% (inactive) | 106% (inactive) and 103% (inactive) | 71.5% (inactive) and 79.1% (inactive) | 104% (inactive) and 126% (inactive) | – | – | 95% (inactive) and 116% (inactive) | 90.6% (inactive) and 107% (inactive) | 86.8% (inactive) and 96.4% (inactive) | –
COC(=O)/C=C/c1cc(O)c2c(c1)C(C(=O)OC)C(c1ccc(O)c(O)c1)O2 (centres undefined) | 16.7% (inactive) and 16.2% (inactive) | 52.9% (inactive) and 37.5% (inactive) | – | 20.7% (inactive) and 14.9% (inactive) | 20.3% (inactive) and 17% (inactive) | 3.62% (active) and -13.7% (active) | 25.9% (inactive) and 31.2% (inactive) | 20.8% (inactive) and 16.3% (inactive) | – | 50.6% (inactive) and 49.3% (inactive) | 35.2% (inactive) and 38.2% (inactive) | 29.5% (inactive) and 24.6% (inactive) | 38.1% (inactive) and 40.4% (inactive) | 55% (inactive) and 51.8% (inactive) | 26.2% (inactive) and 27.2% (inactive) | 17.5% (inactive) and 18.5% (inactive) | – | 13.5% (inactive) and 16% (inactive) | 17.8% (inactive) and 21.7% (inactive) | 22.8% (inactive) and 16.3% (inactive)
O=[N+]([O-])c1ccc(/C=N\NC(=S)Nc2ccc(F)cc2)cc1 | 106% (inactive) and 96.6% (inactive) | 92.5% (inactive) and 97.9% (inactive) | 103% (inactive) and 93.5% (inactive) | 82.8% (inactive) and 83.4% (inactive) | 101% (inactive) and 86% (inactive) | 102% (inactive) and 101% (inactive) | 104% (inactive) and 91% (inactive) | 88.9% (inactive) | 103% (inactive) and 104% (inactive) | 91.1% (inactive) and 110% (inactive) | 91.9% (inactive) and 102% (inactive) | 105% (inactive) and 92% (inactive) | – | 109% (inactive) and 107% (inactive) | 86.2% (inactive) and 93.4% (inactive) | – | 119% (inactive) | 99.4% (inactive) and -3.91% (active) | 86.9% (inactive) and 98.6% (inactive) | –
OC(COc1cccc2ccccc12)CN1CCN(c2ccc(Cl)cc2)CC1 (centres undefined) | 87.4% (inactive) and 101% (inactive) | 73.7% (inactive) and 88% (inactive) | 87.6% (inactive) and 90.2% (inactive) | 69.9% (inactive) and 108% (inactive) | 88.4% (inactive) | 87.6% (inactive) and 102% (inactive) | 98% (inactive) and 85% (inactive) | 86.3% (inactive) and 82.2% (inactive) | 107% (inactive) and 114% (inactive) | 103% (inactive) and 98.8% (inactive) | 108% (inactive) and 94.9% (inactive) | 98.5% (inactive) and 97.8% (inactive) | 80.2% (inactive) and 63.6% (inactive) | 70.8% (inactive) and 101% (inactive) | 68.6% (inactive) and 102% (inactive) | 85.5% (inactive) | 92.3% (inactive) and 77% (inactive) | 83.3% (inactive) | 110% (inactive) | –
